This passage reports binding signal results from publication PMC11006913.

Positions count from the first letter of the chain named.

What all share (assay): PBM; 200 nM protein, PBS
Common to all, as to conditions: dsDNA, one strand shown

Test [1] has as its target SHOX (Homo sapiens, UniProt O15266 103-189).
For test [2], the target named is ALX4 (Homo sapiens, UniProt Q9H161 200-286).
Test [3] addresses T1, PAX4 (Homo sapiens, UniProt O43316 9-242, R200K).
T1 sequence: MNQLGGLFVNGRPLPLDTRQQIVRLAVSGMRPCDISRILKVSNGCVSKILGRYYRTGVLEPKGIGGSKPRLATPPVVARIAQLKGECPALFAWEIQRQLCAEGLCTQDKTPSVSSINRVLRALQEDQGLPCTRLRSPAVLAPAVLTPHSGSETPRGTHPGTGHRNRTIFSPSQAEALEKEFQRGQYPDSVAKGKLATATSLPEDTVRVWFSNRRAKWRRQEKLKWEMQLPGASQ

In test [4] the target is PRRX1 (Homo sapiens, UniProt P54821 80-166, F113S).
The target of test [5] is T2, PAX4 (Homo sapiens, UniProt O43316 9-242).
T2 sequence: T1 sequence with K192R

Test [6] has as its target ALX4 (Homo sapiens, UniProt Q9H161 200-286, Q225E).
Test [7] concerns the target ALX1 (Homo sapiens, UniProt Q15699 118-204, L144V).
The target in test [8] is ALX3 (Homo sapiens, UniProt O95076 139-225, N203Q).
The target of test [9] is T3, PAX4 (Homo sapiens, UniProt O43316 9-242, R200Q).
T3 sequence: T1 sequence with K192Q

The target in test [10] is SHOX (Homo sapiens, UniProt O15266 103-189, R173C).
Test [11] deals with ALX1 (Homo sapiens, UniProt Q15699 118-204, L144R).
Test [12] has as its target T4, PAX4 (Homo sapiens, UniProt O43316 9-242, F177V).
T4 sequence: T1 sequence with F169V, K192R

The target of test [13] is ALX3 (Homo sapiens, UniProt O95076 139-225).
The target in test [14] is T5, PAX4 (Homo sapiens, UniProt O43316 9-242, F177Y).
T5 sequence: T1 sequence with F169Y, K192R

For test [15], the target named is PROP1 (Homo sapiens, UniProt O75360 56-141).
Test [16] addresses PROP1 (Homo sapiens, UniProt O75360 56-141, R99H).
Test [17] concerns the target ALX3 (Homo sapiens, UniProt O95076 139-225, L168Q).
In test [18] the target is ALX3 (Homo sapiens, UniProt O95076 139-225, L168V).
Test [19] deals with PROP1 (Homo sapiens, UniProt O75360 56-141, F88S).
Test [20] deals with T6, PAX4 (Homo sapiens, UniProt O43316 9-242, R227W).
T6 sequence: T1 sequence with K192R, R219W

Test [21] concerns the target ALX1 (Homo sapiens, UniProt Q15699 118-204).
For test [22], the target named is ALX3 (Homo sapiens, UniProt O95076 139-225, N203S).
In test [23] the target is PRRX1 (Homo sapiens, UniProt P54821 80-166).
The target in test [24] is MSX2 (Homo sapiens, UniProt P35548 130-214, R199I).
The target in test [25] is MSX2 (Homo sapiens, UniProt P35548 130-214).
For test [26], the target named is MSX2 (Homo sapiens, UniProt P35548 130-214, F161Y).
The target in test [27] is HOXB6 (Homo sapiens, UniProt P17509 132-218, K202E).
For test [28], the target named is HOXB6 (Homo sapiens, UniProt P17509 132-218).
Chain of HOXB6 (Homo sapiens, UniProt P17509 132-218) (P17509 132-218): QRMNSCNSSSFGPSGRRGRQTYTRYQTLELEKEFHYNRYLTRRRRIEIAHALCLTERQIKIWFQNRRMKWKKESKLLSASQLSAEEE

Chain of MSX2 (Homo sapiens, UniProt P35548 130-214) (P35548 130-214): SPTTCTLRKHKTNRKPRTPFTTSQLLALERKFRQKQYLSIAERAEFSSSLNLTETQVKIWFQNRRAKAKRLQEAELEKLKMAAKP
Chain of MSX2 (Homo sapiens, UniProt P35548 130-214, R199I) (P35548 130-214 R199I): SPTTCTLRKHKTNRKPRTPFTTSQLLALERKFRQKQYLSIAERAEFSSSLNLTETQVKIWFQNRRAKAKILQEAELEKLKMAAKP
Chain of SHOX (Homo sapiens, UniProt O15266 103-189) (O15266 103-189): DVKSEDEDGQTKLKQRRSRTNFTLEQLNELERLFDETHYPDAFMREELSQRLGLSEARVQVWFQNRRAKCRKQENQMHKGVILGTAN
Chain of SHOX (Homo sapiens, UniProt O15266 103-189, R173C) (O15266 103-189 R173C): as the sequence (O15266 103-189) above, with R71C counted along it
Chain of MSX2 (Homo sapiens, UniProt P35548 130-214, F161Y) (P35548 130-214 F161Y): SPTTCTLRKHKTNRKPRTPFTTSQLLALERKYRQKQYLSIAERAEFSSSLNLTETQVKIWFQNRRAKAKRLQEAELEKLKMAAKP
Chain of ALX1 (Homo sapiens, UniProt Q15699 118-204, L144V) (Q15699 118-204 L144V): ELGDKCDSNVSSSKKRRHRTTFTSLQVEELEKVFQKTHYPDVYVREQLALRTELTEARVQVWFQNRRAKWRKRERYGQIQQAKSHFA
Chain of ALX1 (Homo sapiens, UniProt Q15699 118-204, L144R) (Q15699 118-204 L144R): as the sequence (Q15699 118-204 L144V) above, with V27R counted along it
Chain of ALX1 (Homo sapiens, UniProt Q15699 118-204) (Q15699 118-204): as the sequence (Q15699 118-204 L144V) above, with V27L counted along it
Chain of ALX4 (Homo sapiens, UniProt Q9H161 200-286) (Q9H161 200-286): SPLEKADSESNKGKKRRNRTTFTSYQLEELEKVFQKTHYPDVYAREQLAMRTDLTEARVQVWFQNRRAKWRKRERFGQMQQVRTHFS
Chain of HOXB6 (Homo sapiens, UniProt P17509 132-218, K202E) (P17509 132-218 K202E): as the sequence (P17509 132-218) above, with K71E counted along it
Chain of PRRX1 (Homo sapiens, UniProt P54821 80-166, F113S) (P54821 80-166 F113S): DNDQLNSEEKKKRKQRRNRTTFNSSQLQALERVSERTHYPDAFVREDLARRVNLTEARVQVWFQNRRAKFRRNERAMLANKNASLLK
Chain of ALX3 (Homo sapiens, UniProt O95076 139-225, N203S) (O95076 139-225 N203S): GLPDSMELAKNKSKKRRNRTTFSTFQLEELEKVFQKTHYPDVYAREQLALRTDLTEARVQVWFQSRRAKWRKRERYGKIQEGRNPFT
Chain of PROP1 (Homo sapiens, UniProt O75360 56-141, R99H) (O75360 56-141 R99H): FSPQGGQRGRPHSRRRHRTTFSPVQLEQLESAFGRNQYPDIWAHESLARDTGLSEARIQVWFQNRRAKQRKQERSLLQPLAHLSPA
Chain of PRRX1 (Homo sapiens, UniProt P54821 80-166) (P54821 80-166): as the sequence (P54821 80-166 F113S) above, with S34F counted along it
Chain of ALX3 (Homo sapiens, UniProt O95076 139-225) (O95076 139-225): as the sequence (O95076 139-225 N203S) above, with S65N counted along it
Chain of ALX3 (Homo sapiens, UniProt O95076 139-225, N203Q) (O95076 139-225 N203Q): as the sequence (O95076 139-225 N203S) above, with S65Q counted along it
Chain of ALX3 (Homo sapiens, UniProt O95076 139-225, L168Q) (O95076 139-225 L168Q): as the sequence (O95076 139-225 N203S) above, with L30Q, S65N counted along it
Chain of ALX4 (Homo sapiens, UniProt Q9H161 200-286, Q225E) (Q9H161 200-286 Q225E): as the sequence (Q9H161 200-286) above, with Q26E counted along it
Chain of ALX3 (Homo sapiens, UniProt O95076 139-225, L168V) (O95076 139-225 L168V): as the sequence (O95076 139-225 N203S) above, with L30V, S65N counted along it
Chain of PROP1 (Homo sapiens, UniProt O75360 56-141, F88S) (O75360 56-141 F88S): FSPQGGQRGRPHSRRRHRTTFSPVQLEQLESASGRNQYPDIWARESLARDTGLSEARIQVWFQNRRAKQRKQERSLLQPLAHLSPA
Chain of PROP1 (Homo sapiens, UniProt O75360 56-141) (O75360 56-141): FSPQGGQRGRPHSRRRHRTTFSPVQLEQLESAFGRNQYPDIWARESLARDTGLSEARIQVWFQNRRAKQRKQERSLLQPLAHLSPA

For the sequence CTAATTTA, the binding signal with SHOX [1] is 11.5 upbm affinity estimate (log intensity, higher = more binding, comparable within an allelic series); in the test with ALX4 [2], 13.7 upbm affinity estimate (log intensity, higher = more binding, comparable within an allelic series); with PAX4 [3] it was 11.7 upbm affinity estimate (log intensity, higher = more binding, comparable within an allelic series); with PRRX1 [4], 11.1 upbm affinity estimate (log intensity, higher = more binding, comparable within an allelic series); in the test with PAX4 [5], 12.3 upbm affinity estimate (log intensity, higher = more binding, comparable within an allelic series); with ALX4 [6], 12.6 upbm affinity estimate (log intensity, higher = more binding, comparable within an allelic series). Besides, the binding signal was 11.4 upbm affinity estimate (log intensity, higher = more binding, comparable within an allelic series) in the test with ALX1 [7]; 8.44 upbm affinity estimate (log intensity, higher = more binding, comparable within an allelic series) with ALX3 [8]; 11.9 upbm affinity estimate (log intensity, higher = more binding, comparable within an allelic series) with PAX4 [9]; 9.2 upbm affinity estimate (log intensity, higher = more binding, comparable within an allelic series) in the test with SHOX [10]; 11.1 upbm affinity estimate (log intensity, higher = more binding, comparable within an allelic series) with ALX1 [11]; 10.6 upbm affinity estimate (log intensity, higher = more binding, comparable within an allelic series) in the test with PAX4 [12]. For the same sequence, the binding signal was 12.3 upbm affinity estimate (log intensity, higher = more binding, comparable within an allelic series) with ALX3 [13]; 11 upbm affinity estimate (log intensity, higher = more binding, comparable within an allelic series) in the test with PAX4 [14]; 11 upbm affinity estimate (log intensity, higher = more binding, comparable within an allelic series) with PROP1 [15]; 10.8 upbm affinity estimate (log intensity, higher = more binding, comparable within an allelic series) with PROP1 [16]; 10.2 upbm affinity estimate (log intensity, higher = more binding, comparable within an allelic series) in the test with ALX3 [17]; 9.6 upbm affinity estimate (log intensity, higher = more binding, comparable within an allelic series) in the test with ALX3 [18]. For the same sequence, the binding signal was 7.64 upbm affinity estimate (log intensity, higher = more binding, comparable within an allelic series) in the test with PROP1 [19]; 11 upbm affinity estimate (log intensity, higher = more binding, comparable within an allelic series) in the test with PAX4 [20]; 12.1 upbm affinity estimate (log intensity, higher = more binding, comparable within an allelic series) with ALX1 [21]; 8.54 upbm affinity estimate (log intensity, higher = more binding, comparable within an allelic series) with ALX3 [22]; 13.3 upbm affinity estimate (log intensity, higher = more binding, comparable within an allelic series) with PRRX1 [23].
As to GCGCCAGC, the binding signal with SHOX [1] was 7.13 upbm affinity estimate (log intensity, higher = more binding, comparable within an allelic series); in the test with MSX2 [24], 9.22 upbm affinity estimate (log intensity, higher = more binding, comparable within an allelic series); in the test with SHOX [10], 6.97 upbm affinity estimate (log intensity, higher = more binding, comparable within an allelic series); with MSX2 [25], 9.48 upbm affinity estimate (log intensity, higher = more binding, comparable within an allelic series); in the test with MSX2 [26], 9.39 upbm affinity estimate (log intensity, higher = more binding, comparable within an allelic series).
In the case of GCAGAGCC, the binding signal was 7.11 upbm affinity estimate (log intensity, higher = more binding, comparable within an allelic series) in the test with SHOX [1]; 8.95 upbm affinity estimate (log intensity, higher = more binding, comparable within an allelic series) in the test with HOXB6 [27]; 7.16 upbm affinity estimate (log intensity, higher = more binding, comparable within an allelic series) with SHOX [10]; 8.72 upbm affinity estimate (log intensity, higher = more binding, comparable within an allelic series) with HOXB6 [28].
Consider ACCGGCTG, for which the binding signal with SHOX [1] was 7.1 upbm affinity estimate (log intensity, higher = more binding, comparable within an allelic series); in the test with MSX2 [24], 9.47 upbm affinity estimate (log intensity, higher = more binding, comparable within an allelic series); with SHOX [10] it was 7.13 upbm affinity estimate (log intensity, higher = more binding, comparable within an allelic series); in the test with MSX2 [25], 9.51 upbm affinity estimate (log intensity, higher = more binding, comparable within an allelic series); with MSX2 [26], 9.53 upbm affinity estimate (log intensity, higher = more binding, comparable within an allelic series).
CGGACAGC: the binding signal with SHOX [1] was 7.13 upbm affinity estimate (log intensity, higher = more binding, comparable within an allelic series); in the test with PAX4 [3], 9.47 upbm affinity estimate (log intensity, higher = more binding, comparable within an allelic series); in the test with PAX4 [5], 9.43 upbm affinity estimate (log intensity, higher = more binding, comparable within an allelic series); with MSX2 [24], 9.52 upbm affinity estimate (log intensity, higher = more binding, comparable within an allelic series); with ALX1 [7] it was 6.29 upbm affinity estimate (log intensity, higher = more binding, comparable within an allelic series); with PAX4 [9] it was 9.47 upbm affinity estimate (log intensity, higher = more binding, comparable within an allelic series). In addition, the binding signal was 7.17 upbm affinity estimate (log intensity, higher = more binding, comparable within an allelic series) in the test with SHOX [10]; 6.43 upbm affinity estimate (log intensity, higher = more binding, comparable within an allelic series) with ALX1 [11]; 9.4 upbm affinity estimate (log intensity, higher = more binding, comparable within an allelic series) with PAX4 [12]; 9.55 upbm affinity estimate (log intensity, higher = more binding, comparable within an allelic series) in the test with MSX2 [25]; 9.46 upbm affinity estimate (log intensity, higher = more binding, comparable within an allelic series) with PAX4 [14]; 9.53 upbm affinity estimate (log intensity, higher = more binding, comparable within an allelic series) with MSX2 [26]. Besides, the binding signal with PAX4 [20] is 9.46 upbm affinity estimate (log intensity, higher = more binding, comparable within an allelic series); with ALX1 [21] it was 6.5 upbm affinity estimate (log intensity, higher = more binding, comparable within an allelic series).
